Screening results (PubChem)
Most compounds without a hit are left out; they make up all but 5.2% or so of the library.
rTrxR1 inhibitor: qHTS Assay for Inhibitors of Mammalian Selenoprotein Thioredoxin Reductase 1 (TrxR1): qHTS. Thioredoxin reductase 1, cytoplasmic (Rattus norvegicus), O89049. recombinant rTrxR1, NADPH fluorescence consumption, selenite substrate. Potency, µM (doses to about 114 µM), without a hit: at the highest dose activity change, negative = inhibition, usual class: inhibitors. actives 1% (n = 390,000). AID 588453, 2011; also: nearly all actives have a fitted effect of over 65% in size
Target sequence (O89049 whole entry, looked up): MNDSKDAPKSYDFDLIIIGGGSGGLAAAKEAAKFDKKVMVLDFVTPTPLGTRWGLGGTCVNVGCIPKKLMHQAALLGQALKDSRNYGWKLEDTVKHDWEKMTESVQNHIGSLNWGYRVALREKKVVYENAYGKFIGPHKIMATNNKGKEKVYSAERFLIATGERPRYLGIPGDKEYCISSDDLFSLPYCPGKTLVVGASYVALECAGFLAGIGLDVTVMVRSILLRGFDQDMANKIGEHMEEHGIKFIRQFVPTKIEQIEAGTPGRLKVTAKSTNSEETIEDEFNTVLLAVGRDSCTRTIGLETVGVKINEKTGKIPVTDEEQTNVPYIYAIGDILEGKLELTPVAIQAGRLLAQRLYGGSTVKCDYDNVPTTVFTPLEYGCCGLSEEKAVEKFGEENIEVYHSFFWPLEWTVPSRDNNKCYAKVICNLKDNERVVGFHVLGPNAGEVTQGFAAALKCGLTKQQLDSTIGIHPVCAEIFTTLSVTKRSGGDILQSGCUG
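Rat TrxR1 (90 nM in the dispensed reagent) was pre-reduced with 400 uM NADPH for 5 min at room temperature, then incubated with compound for 15 min. After 400 uM selenite was added, NADPH fluorescence (Ex 340/Em 450 nm) was followed for 8 min.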
PLK1 PBD block: qHTS for Inhibitors of PLK1-PDB (polo-like kinase 1 - polo-box domain): Primary Screen. Potency, µM, without a hit: max response, negative = inhibition, usual class: inhibitors. AID 720504, 2013. Serine/threonine-protein kinase PLK1 (Homo sapiens), P53350. actives 2.8% (n = 360,000). Plk1 PBD binding of FITC phosphopeptide, fluorescence polarization; also: series mostly up to about 57 µM; nearly all actives have a fitted effect of over 65% in size
Sfp PPTase inh: qHTS Assay for Inhibitors of Bacillus subtilis Sfp phosphopantetheinyl transferase (PPTase) | actives 3.5% (n = 310,000) | Biochemical Sfp PPTase activity, qHTS | 4'-phosphopantetheinyl transferase ffp (Bacillus subtilis), Q9F4F7 | Potency, µM, inactives show largest response in the series, negative = inhibition, most hits filed as inhibitors;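 also: the enzyme is Sfp with the accession as filed and its product quenches rhodamine fluorescence; 0% = enzyme reaction without inhibitor and -100% = no enzyme wells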
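Step 1, compound plus 15 nM Sfp-PPTase, 15 min, room temperature. Step 2, add rhodamine-CoA (5 uM) and BHQ-2-YbbR (12.5 uM). Step 3, read 525/598 nm fluorescence at 0 and 30 min.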
TrxR1 substrate: qHTS Assay for Substrates of Mammalian Selenoprotein Thioredoxin Reductase 1 (TrxR1): qHTS | Thioredoxin reductase 1, cytoplasmic (Rattus norvegicus), O89049 | purified TrxR1 substrate turnover, NADPH consumption readout | Potency, µM (series often up to 114 µM), inactives show at the top dose activity change, negative = substrate turnover | actives 0.01% (n = 390,000); also: nearly all actives have a fitted effect of over 50% in size
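Rat TrxR1, dispensed at 90 nM, was prereduced with 400 uM NADPH (final) for 5 min at ~22 deg C, then incubated with compound 15 min before 400 uM selenite. A first-read NADPH fluorescence drop versus no-compound background flagged substrates.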
VDR inh: Inhibitors of the vitamin D receptor (VDR): qHTS | Potency, µM, inactives show max response, negative = inhibition, hits mostly inhibitors | VDR-SRC2-3 peptide fluorescence polarization, 2 h | Vitamin D3 receptor (Homo sapiens), P11473 | actives 0.93% (n = 400,000)
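VDR–SRC2-3 interaction, FP format. Cmpds 23 nl via pintool, brief spin, 2 h ambient incubation.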
IDH1 R132H inh: qHTS for Inhibitors of mutant isocitrate dehydrogenase 1 (IDH1): qHTS | Isocitrate dehydrogenase [NADP] cytoplasmic (Homo sapiens), O75874 | IDH1-R132H enzyme, NADPH consumption, diaphorase/resazurin fluorescence | Potency, µM (titrated, usually from 76.6 µM), inactives show top-dose activity change, negative = inhibition, usual class: inhibitors | actives 0.093% (n = 390,000) | AID 602179, 2012; also: nearly all actives have a fitted effect of over 65% in size
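IDH1-R132H (0.5 ug/mL dispensed) in pH 7.5 Tris buffer was preincubated 30 min with compound, then given a substrate mix of 0.016 mM NADPH and 2 mM alpha-KG for 80 min at room temperature; remaining NADPH was read by diaphorase/resazurin fluorescence.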
Numbers without * were called inactive; [ ] = remark or other dose. Calls follow the shape of the dose curve; as a rule, active = well fitted curve in the direction sought with a large enough effect; inconclusive = small, poorly fitted or top-dose-only effect, or another doubt; inactive = no such curve, though single readings can be large; an effect the other way counts as inactive or inconclusive. Unless noted, % is scaled to controls: 0 for no effect and ±100 for the full control effect; potency is read from the fitted curve at half-maximal effect.

`COc1ccc(C)cc1NC(=O)CSc1nc(=O)n(Cc2ccco2)c2c1CCC2` gave rTrxR1 inhibitor inconclusive, TrxR1 substrate -2%[57.1 µM], VDR inh -7% and IDH1 R132H inh 11%.
For CC(=O)Oc1ccc2oc(-c3ccccc3)c(C(N)=O)c2c1 the results were rTrxR1 inhibitor -8%, PLK1 PBD block 27µM*, Sfp PPTase inh 25%, TrxR1 substrate 33%, VDR inh inconclusive and IDH1 R132H inh -3%.
CCOc1ccc(-n2c(C)cc(C(=O)CCl)c2C)cc1 was read as rTrxR1 inhibitor inconclusive, PLK1 PBD block inconclusive, Sfp PPTase inh -1%, TrxR1 substrate -7%, VDR inh 50µM* and IDH1 R132H inh -28%.
Screening CCOC(=S)SCC(=O)N1CCc2ccccc2C1C1C(=O)CCCC1=O (stereo not drawn) returned rTrxR1 inhibitor -9%, PLK1 PBD block -17%, Sfp PPTase inh 56µM*, TrxR1 substrate -10%, VDR inh 33% and IDH1 R132H inh -1%.
`COc1ccc(C2/C(=C(\O)c3ccc4c(c3)OCCO4)C(=O)C(=O)N2CCCN(C)C)c(OC)c1` (stereo not drawn) gave rTrxR1 inhibitor 10µM*, PLK1 PBD block -29%, Sfp PPTase inh -17%, TrxR1 substrate -8%, VDR inh inconclusive and IDH1 R132H inh 3%.
For Cc1cc(C)n(-c2nc3sc4c(c3c3nnc(SCC(N)=O)n23)CC(C)(C)OC4)n1 the results were rTrxR1 inhibitor -12%[57.1 µM], PLK1 PBD block -1%, Sfp PPTase inh 10%, TrxR1 substrate 18%[57.1 µM], VDR inh 10% and IDH1 R132H inh -2%.
C=C(C)COc1ccc2c(CC)cc(=O)oc2c1 was read as rTrxR1 inhibitor 22%, PLK1 PBD block 13µM*, Sfp PPTase inh 56µM*, TrxR1 substrate 37%, VDR inh inconclusive and IDH1 R132H inh 2%.
Screening CC(C)c1ccccc1NC(=O)CCc1nc2ccccc2s1 returned rTrxR1 inhibitor -13%, PLK1 PBD block inconclusive, Sfp PPTase inh inconclusive, TrxR1 substrate -9%, VDR inh -31% and IDH1 R132H inh 2%.
For C[Si](C)(C/C=C/CC[C@H](O)C1=CCCCC1=O)c1ccccc1 the results were Sfp PPTase inh -12% and VDR inh -2%.
CCCCN1C[C@H](CSC)[C@@H](CC(=O)Nc2ccc(Br)cc2)C1=O was read as PLK1 PBD block -10% and IDH1 R132H inh 3%.
`COc1cc(N2CCCC2)c(OC)cc1/C=C(/C#N)c1cccc(F)c1` gave rTrxR1 inhibitor -7%, PLK1 PBD block 11%, Sfp PPTase inh inconclusive, TrxR1 substrate -9%, VDR inh -13% and IDH1 R132H inh 4%.
For CC1(C)CC(=O)c2cnc(N)nc2C1 the results were rTrxR1 inhibitor -12%, PLK1 PBD block 27µM*, Sfp PPTase inh 26%, TrxR1 substrate -9%, VDR inh inconclusive and IDH1 R132H inh 8%.
Screening O=C(CCCl)Nc1nc2c(s1)CCc1ccccc1-2 returned rTrxR1 inhibitor 3%, PLK1 PBD block -11%, Sfp PPTase inh inconclusive, TrxR1 substrate 1%, VDR inh 3% and IDH1 R132H inh 11%.
`Cc1cc(C(F)(F)F)c(C#N)c(N2CCOCC2)n1` gave rTrxR1 inhibitor 10%, PLK1 PBD block 3.4µM*, Sfp PPTase inh inconclusive, TrxR1 substrate 6%[57.1 µM], VDR inh inconclusive and IDH1 R132H inh 1%.
COc1ccc(CCNC(=O)c2cc(S(=O)(=O)N3CCCC(C)C3)cn2C)cc1OC (stereo not drawn) was read as rTrxR1 inhibitor 12%[57.1 µM], TrxR1 substrate 4%[57.1 µM], VDR inh 3% and IDH1 R132H inh -3%.
COc1ccccc1CCn1c(=O)c(CCc2ccccc2)nc2cncnc21 was read as Sfp PPTase inh 27% and VDR inh 2%.
For C/C(=N\Nc1ncc(Cl)cc1Cl)c1ccc(OC(F)F)cc1 the results were rTrxR1 inhibitor -5%, PLK1 PBD block 3%, Sfp PPTase inh 56µM*, TrxR1 substrate -10%, VDR inh -10% and IDH1 R132H inh 3%.
`COC(=O)c1ccc(Cl)cc1NC(=O)/C=C/c1ccc(C)o1` gave rTrxR1 inhibitor -11%[57.1 µM], PLK1 PBD block -13%, Sfp PPTase inh 25µM*, TrxR1 substrate 10%[57.1 µM], VDR inh -17% and IDH1 R132H inh 8%.
For O=C(O)c1ccc(NC2=C/C(=N/S(=O)(=O)c3ccccc3)c3ccccc3C2=O)cc1 the results were rTrxR1 inhibitor inconclusive, PLK1 PBD block 11µM*, Sfp PPTase inh -11%, TrxR1 substrate -3%, VDR inh inconclusive and IDH1 R132H inh 25%.
Screening CC(=O)N=c1nc(-c2ccccc2)n(-c2ccccc2)s1 returned rTrxR1 inhibitor 10%, TrxR1 substrate -1% and VDR inh -21%.
Screening COc1ccccc1N1CCN(C(=O)COc2cc(C)ccc2C)CC1 returned rTrxR1 inhibitor 6%, PLK1 PBD block 21µM*, Sfp PPTase inh -7%, TrxR1 substrate -1%, VDR inh 40µM* and IDH1 R132H inh 9%.
C[C@H]1CN([C@@H](C)CO)C(=O)CCCn2nncc2CO[C@H]1CN(C)S(=O)(=O)c1ccc2ccccc2c1 was read as PLK1 PBD block -3% and IDH1 R132H inh -26%.
Screening NC(=O)c1c(NC(=O)c2ccccc2)sc2c1CCC2 returned rTrxR1 inhibitor inconclusive, PLK1 PBD block inconclusive, Sfp PPTase inh -3%, TrxR1 substrate 9%, VDR inh inconclusive and IDH1 R132H inh 6%.
Screening CC(C)CNc1ncnc2onc(-c3ccc(Cl)cc3)c12 returned rTrxR1 inhibitor -20%, TrxR1 substrate -6%, VDR inh -22% and IDH1 R132H inh -5%.
